Experimental data from PMC12864922, “TDP-43 directly inhibits mRNA accumulation in neurites through modulation of mRNA stability”.
In all, about 9,900 sequences were measured (“r (bound/input frequency ratio)”: median about 0.7, highest 2% from about 6.5 on). This excerpt belongs to a sample that is enriched for the highest values.

B1: ENSMUSG00000061578.89|Ksr2 (ssRNA)
RNA: GGGAGUUCUACAGUCCGACGAUCGCUUCGAUAUCCGCAUGCUACAAACAUCUGAUUUUAGAGGUCCCAUUCCAAGAUGGAAGUCACCGGUUGCCGCUGAGCACACAAUUCUGAAGGACAGUAGGCAGUCCUGCAGGUCUUUUUUAGCACAGGGCCUCUCUGGGGACCAGUCCCUGGCCUUCACCCUUCUCCCAUUUUGUAAGAACACUGUUCUAACUCACCUCAUGCCCACGCUACCCUGGGCAACUGGAGAACACCAUAGCGUUUCAGCUGAUGUGACAUUUGGUGUGACCUUUACCAGUUCCUCUUGCGGUCGCACUAGUGUGGAAUUCUCGGGUGUCAAGG
B2: ENSMUSG00000090935.496|Synj2bp (ssRNA)
RNA: GGGAGUUCUACAGUCCGACGAUCGCUUCGAUAUCCGCAUGCUACUUCACAUAACUAAGCCAUUCAGUACUUUUUGAAACUGACUUAGUAACAGGAGUCAUUGUAAGCUCCAUAGAAGGCAAGACGCAUUCCACAUCUUGUCUUGACCAGCAGCACUCUGGAGGCCCAGUGUCUGCUACCCUUCUUGUAUCUGAUGGCAUGGGUAACAGCUCUGCCAUGGGCCUGCUUACUUCUAGUAUUCACCUCAGGGCUUGGAAAUUGGUUUUGAAAGGCUUUUAGACAUAGAAAGUAAAACUAAUGGCAACUCUUGCGGUCGCACUAGUGUGGAAUUCUCGGGUGUCAAGG
B3: ENSMUSG00000032194.286|Kank2 (ssRNA)
RNA: GGGAGUUCUACAGUCCGACGAUCGCUUCGAUAUCCGCAUGCUAGGAUGGGUGGACGGAUGAGUGUGGGGUGGGUGGAUGGAUAAAUGAGCAAUGGAUGAGAAACUGGGUUGGCUGGUGGGUAGAUGUCAUGAUGGAGUCUUUGCACGUGUAUGAAACAGAAAACCAAACUUCAGGACAGACAGCUGCUGGUGUCUCUGGAUGCUCACAGCCUAGGGCACAUUUGAAAGGUCGUGCUCUGAGCUGAGCCCUGAGUUCCAGCCUUGUAGCCAGCAAGGGAGUUUAUUUAAGGUUCUGGAAGCAUCCUCUUGCGGUCGCACUAGUGUGGAAUUCUCGGGUGUCAAGG
B4: ENSMUSG00000058297.17|Spock2|149:153;157:170;179:190;204:210;219:228;234:259 (ssRNA)
RNA: GGGAGUUCUACAGUCCGACGAUCGCUUCGAUAUCCGCAUGCUAGUAGAUAGCCCUCGACGGCCUCGGCAGGCCAGGGUGCCGACGGCCAGAAAGACAGGCCAGAAGAGACCUGGACAACAGCAGGCAACUUAGCAAAUGGAUCCGGAAGUCAGUGCGGAGGACCCUGGCUCCAGUGGGGGAGGACUGGGGACACACGCUACACACAUACACACAUAUGAGAACACACACAUACAUGUGAGAUGUGACACACACAUGUGAGAACACACAUACUGAGAACACACACACACACACACACACACACACUCUUGCGGUCGCACUAGUGUGGAAUUCUCGGGUGUCAAGG
B5: ENSMUSG00000058297.12|Spock2|179:183;187:200;209:220;234:240;249:258 (ssRNA)
RNA: GGGAGUUCUACAGUCCGACGAUCGCUUCGAUAUCCGCAUGCUAGGGUGAGGCAGAUGAUGGAGGCUACAUCUGGUAGAUAGCCCUCGACGGCCUCGGCAGGCCAGGGUGCCGACGGCCAGAAAGACAGGCCAGAAGAGACCUGGACAACAGCAGGCAACUUAGCAAAUGGAUCCGGAAGUCAGUGCGGAGGACCCUGGCUCCAGUGGGGGAGGACUGGGGACACACGCUACACACAUACACACAUAUGAGAACACACACAUACAUGUGAGAUGUGACACACACAUGUGAGAACACACAUACUGCUCUUGCGGUCGCACUAGUGUGGAAUUCUCGGGUGUCAAGG
B6: ENSMUSG00000058297.17|Spock2 (ssRNA)
RNA: GGGAGUUCUACAGUCCGACGAUCGCUUCGAUAUCCGCAUGCUAGUAGAUAGCCCUCGACGGCCUCGGCAGGCCAGGGUGCCGACGGCCAGAAAGACAGGCCAGAAGAGACCUGGACAACAGCAGGCAACUUAGCAAAUGGAUCCGGAAGUCAGUGCGGAGGACCCUGGCUCCAGUGGGGGAGGACUGGGGAGUGUGGCUUGUGUGUAUGUGUGAUAUGAGAUGUGUGUGUAUGAUGUGAGAUGUGAGUGUGUGAUGUGAGAUGUGUGUAUGUGAGAUGUGUGUGUGUGUGUGUGUGUGUGUGACUCUUGCGGUCGCACUAGUGUGGAAUUCUCGGGUGUCAAGG
B7: ENSMUSG00000058297.13|Spock2|173:177;181:194;203:214;228:234;243:252 (ssRNA)
RNA: GGGAGUUCUACAGUCCGACGAUCGCUUCGAUAUCCGCAUGCUAGGCAGAUGAUGGAGGCUACAUCUGGUAGAUAGCCCUCGACGGCCUCGGCAGGCCAGGGUGCCGACGGCCAGAAAGACAGGCCAGAAGAGACCUGGACAACAGCAGGCAACUUAGCAAAUGGAUCCGGAAGUCAGUGCGGAGGACCCUGGCUCCAGUGGGGGAGGACUGGGGACACACGCUACACACAUACACACAUAUGAGAACACACACAUACAUGUGAGAUGUGACACACACAUGUGAGAACACACAUACUGAGAUGUCUCUUGCGGUCGCACUAGUGUGGAAUUCUCGGGUGUCAAGG
B8: ENSMUSG00000058297.13|Spock2 (ssRNA)
RNA: GGGAGUUCUACAGUCCGACGAUCGCUUCGAUAUCCGCAUGCUAGGCAGAUGAUGGAGGCUACAUCUGGUAGAUAGCCCUCGACGGCCUCGGCAGGCCAGGGUGCCGACGGCCAGAAAGACAGGCCAGAAGAGACCUGGACAACAGCAGGCAACUUAGCAAAUGGAUCCGGAAGUCAGUGCGGAGGACCCUGGCUCCAGUGGGGGAGGACUGGGGAGUGUGGCUUGUGUGUAUGUGUGAUAUGAGAUGUGUGUGUAUGAUGUGAGAUGUGAGUGUGUGAUGUGAGAUGUGUGUAUGUGAGAUGUCUCUUGCGGUCGCACUAGUGUGGAAUUCUCGGGUGUCAAGG
B9: ENSMUSG00000058297.4|Spock2|227:231;235:248 (ssRNA)
RNA: GGGAGUUCUACAGUCCGACGAUCGCUUCGAUAUCCGCAUGCUAGGAGACAGAAGAGGCAGGGGAGGAGGCCGAGGAGGAGGAGGGUGAGGCGGGUGAGGCAGAUGAUGGAGGCUACAUCUGGUAGAUAGCCCUCGACGGCCUCGGCAGGCCAGGGUGCCGACGGCCAGAAAGACAGGCCAGAAGAGACCUGGACAACAGCAGGCAACUUAGCAAAUGGAUCCGGAAGUCAGUGCGGAGGACCCUGGCUCCAGUGGGGGAGGACUGGGGACACACGCUACACACAUACACACAUAUGAGAUGUGCUCUUGCGGUCGCACUAGUGUGGAAUUCUCGGGUGUCAAGG
B10: ENSMUSG00000058297.7|Spock2|209:213;217:230;239:250 (ssRNA)
RNA: GGGAGUUCUACAGUCCGACGAUCGCUUCGAUAUCCGCAUGCUAGGAGGAGGCCGAGGAGGAGGAGGGUGAGGCGGGUGAGGCAGAUGAUGGAGGCUACAUCUGGUAGAUAGCCCUCGACGGCCUCGGCAGGCCAGGGUGCCGACGGCCAGAAAGACAGGCCAGAAGAGACCUGGACAACAGCAGGCAACUUAGCAAAUGGAUCCGGAAGUCAGUGCGGAGGACCCUGGCUCCAGUGGGGGAGGACUGGGGACACACGCUACACACAUACACACAUAUGAGAACACACACAUACAUGUGAGAUGCUCUUGCGGUCGCACUAGUGUGGAAUUCUCGGGUGUCAAGG
B11: ENSMUSG00000058297.12|Spock2 (ssRNA)
RNA: GGGAGUUCUACAGUCCGACGAUCGCUUCGAUAUCCGCAUGCUAGGGUGAGGCAGAUGAUGGAGGCUACAUCUGGUAGAUAGCCCUCGACGGCCUCGGCAGGCCAGGGUGCCGACGGCCAGAAAGACAGGCCAGAAGAGACCUGGACAACAGCAGGCAACUUAGCAAAUGGAUCCGGAAGUCAGUGCGGAGGACCCUGGCUCCAGUGGGGGAGGACUGGGGAGUGUGGCUUGUGUGUAUGUGUGAUAUGAGAUGUGUGUGUAUGAUGUGAGAUGUGAGUGUGUGAUGUGAGAUGUGUGUAUGUGCUCUUGCGGUCGCACUAGUGUGGAAUUCUCGGGUGUCAAGG
B12: ENSMUSG00000058297.10|Spock2|191:195;199:212;221:232;246:252 (ssRNA)
RNA: GGGAGUUCUACAGUCCGACGAUCGCUUCGAUAUCCGCAUGCUAGGAGGGUGAGGCGGGUGAGGCAGAUGAUGGAGGCUACAUCUGGUAGAUAGCCCUCGACGGCCUCGGCAGGCCAGGGUGCCGACGGCCAGAAAGACAGGCCAGAAGAGACCUGGACAACAGCAGGCAACUUAGCAAAUGGAUCCGGAAGUCAGUGCGGAGGACCCUGGCUCCAGUGGGGGAGGACUGGGGACACACGCUACACACAUACACACAUAUGAGAACACACACAUACAUGUGAGAUGUGACACACACAUGUGAGACUCUUGCGGUCGCACUAGUGUGGAAUUCUCGGGUGUCAAGG

Target: TDP-43 (Homo sapiens, UniProt Q13148 1-414)
Test: RNA Bind-n-Seq with designed 260-mer pool; 25 mM Tris-HCl, 150 mM KCl, 3 mM MgCl2, BSA (printed 500 mg/mL), 20 units/mL SUPERase IN; pH not stated; 500 nM RNA pool, 1 h, 4 C; TDP-43 5, 50, 500 nM; high values mean tight binding
Settings: protein: recombinant; tags: SBP (GST cleaved off with PreScission; pGEX-GST-SBP)
How it was run: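 Duplicate measurements used two independent batches of recombinant SBP-tagged TDP-43, which was captured on streptavidin beads at 5, 50 or 500 nM. The beads were incubated with 500 nM of an in vitro-transcribed 260-nt 3′ UTR oligo pool for 1 h at 4 °C in 25 mM Tris-HCl, 150 mM KCl, 3 mM MgCl2, BSA and SUPERase IN. After washing, biotin elution, reverse transcription, PCR amplification and sequencing, binding was expressed as R: each oligo's normalized read abundance in the bound sample over its abundance in input.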

Chain of TDP-43 (Q13148 whole entry): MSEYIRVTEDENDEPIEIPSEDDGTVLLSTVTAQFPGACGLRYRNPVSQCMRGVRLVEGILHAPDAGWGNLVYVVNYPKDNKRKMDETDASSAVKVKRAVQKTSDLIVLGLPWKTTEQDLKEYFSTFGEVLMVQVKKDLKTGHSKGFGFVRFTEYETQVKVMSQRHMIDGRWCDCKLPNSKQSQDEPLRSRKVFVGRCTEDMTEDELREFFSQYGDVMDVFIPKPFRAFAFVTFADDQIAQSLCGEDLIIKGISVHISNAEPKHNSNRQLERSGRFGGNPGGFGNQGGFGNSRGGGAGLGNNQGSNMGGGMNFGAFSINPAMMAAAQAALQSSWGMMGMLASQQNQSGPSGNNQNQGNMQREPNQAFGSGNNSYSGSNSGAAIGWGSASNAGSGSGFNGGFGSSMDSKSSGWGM

Row | Binder | binding signal
1 | B1 | 0.288 R (bound/input frequency ratio)
2 | B2 | 0.243 R (bound/input frequency ratio)
3 | B3 | 5.11 R (bound/input frequency ratio)
4 | B4 | 2.9 R (bound/input frequency ratio)
5 | B5 | 2.28 R (bound/input frequency ratio)
6 | B6 | 8.62 R (bound/input frequency ratio)
7 | B7 | 2.37 R (bound/input frequency ratio)
8 | B8 | 7.72 R (bound/input frequency ratio)
9 | B9 | 2.44 R (bound/input frequency ratio)
10 | B10 | 2.55 R (bound/input frequency ratio)
11 | B11 | 8.09 R (bound/input frequency ratio)
12 | B12 | 2.04 R (bound/input frequency ratio)
